These results are taken from PubChem BioAssay (NCATS).

Inconclusive results are not listed. Calls of active or inactive are those of the source. Calls follow the shape of the dose curve; as a rule, active = well fitted curve in the direction sought with a large enough effect; inconclusive = small, poorly fitted or top-dose-only effect, or another doubt; inactive = no such curve, though single readings can be large; an effect the other way counts as inactive or inconclusive.

Test [1] has as its target Phospholipid hydroperoxide glutathione peroxidase GPX4 (Homo sapiens) (UniProt P36969). Nature of the test: Primary qHTS Assay for Inhibitors of Recombinant Selenoprotein Glutathione Peroxidase 4 (GPX4) (AID 1845192). Also: nearly all actives have a fitted effect of over 65% in size. A digest of the protocol:
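qHTS, GR-coupled: GPX4 200 nM + cpd 30 min RT → GSH 1 mM, NADPH 0.5 mM, GR 100 nM → CHP 0.5 mM start; fluor 340/450 at t0 and t15 min; no-enzyme wells as control.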
Background: qHTS replaces the single test concentration by a dilution series.

Test [2] in a line: Quantitative High-Throughput drug screen in 47 multiple myeloma cell lines against the NCATS MIPE library collection: Delta47_JCRB cell viability assay (AID 1918925; also: nearly all actives have a fitted effect of over 45% in size; also: potency is read from the fitted curve at half-maximal effect). A digest of the protocol: (§1)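 Inhibition of cell viability is measured here. Each line was plated at 500 cells per well, treated with MIPE 4.0 drugs, kept 48 hours at 37C, then assayed for ATP content by CellTiter-Glo luminescence.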

Test [3] can be described thus: Quantitative High-Throughput drug screen in 47 multiple myeloma cell lines against the NCATS MIPE library collection: EJM_DSMZ cell viability assay (AID 1918926; also: nearly all actives have a fitted effect of over 30% in size; also: potency is read from the fitted curve at half-maximal effect). The method, boiled down:
as §1

A short description of test [4]: Quantitative High-Throughput drug screen in 47 multiple myeloma cell lines against the NCATS MIPE library collection: AMO1_DSMZ cell viability assay (AID 1918927; also: nearly all actives have a fitted effect of over 30% in size; also: potency is read from the fitted curve at half-maximal effect). A digest of the protocol:
as §1

Test [5] can be described thus: Quantitative High-Throughput drug screen in 47 multiple myeloma cell lines against the NCATS MIPE library collection: FR4_PLB cell viability assay (AID 1918924; also: nearly all actives have a fitted effect of over 35% in size; also: potency is read from the fitted curve at half-maximal effect). A digest of the protocol: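 Relative luminescence from CellTiter-Glo served as the viability signal, referenced to DMSO-treated (100%) and cell-free medium (0%) controls. Treatment lasted 48 hours at 37C with 500 cells per well.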

Test [6] is described as follows: Quantitative High-Throughput drug screen in 47 multiple myeloma cell lines against the NCATS MIPE library collection: ARP1_JJKsccF8 cell viability assay (AID 1918928; also: nearly all actives have a fitted effect of over 40% in size; also: potency is read from the fitted curve at half-maximal effect). The method, boiled down:
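500 cells/well; MIPE 4.0 library pinned in; 48 h, 37 °C, 5% CO2; CellTiter-Glo ATP luminescence. Controls: DMSO = 100% viability, medium only = 0%.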

Sequence of Phospholipid hydroperoxide glutathione peroxidase GPX4 (Homo sapiens) (P36969 whole entry, looked up): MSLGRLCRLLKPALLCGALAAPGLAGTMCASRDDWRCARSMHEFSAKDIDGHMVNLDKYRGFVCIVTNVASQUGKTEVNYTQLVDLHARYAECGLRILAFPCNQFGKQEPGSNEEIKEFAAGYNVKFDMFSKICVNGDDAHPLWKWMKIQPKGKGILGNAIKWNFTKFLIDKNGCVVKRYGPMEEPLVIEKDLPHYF

Regarding `C[C@H](NC(=O)c1sccc1OCc1ccc(Cl)cc1)c1ccccc1`, the Potency entry in test [1] is “inactive”. For the same compound, the Potency in test [2] is 20.9 µM (active).
Take `CC(C)(C)C(=O)Oc1ccc2c(c1)nc(NC(=O)c1cccc([N+](=O)[O-])c1)n2CCCO`: the Potency result in test [1], in test [2] and in test [4] was “inactive” in each case. In addition, in test [3], the Potency is 13.2 µM (active).
Take `COc1cccc(-c2cc(=O)c3ccccc3o2)c1N`: the Potency entry in test [1] and in test [3] was “inactive” throughout. Moreover, the Potency in test [2] is 2.64 µM (active); in test [4], 16.6 µM (active).
Regarding `O=c1cc(-c2cccc3c2Sc2ccccc2S3)oc(N2CCOCC2)c1`, in test [1], the Potency entry is “inactive”. For the same compound, the Potency in test [5] was 26.4 µM (active); in test [2], 5.26 µM (active); in test [4], 16.6 µM (active).
For the compound `C[C@H](NC(=O)C(=O)Nc1ccccc1C(C)(C)C)C(=O)N[C@@H](CC(=O)O)C(=O)COc1c(F)c(F)cc(F)c1F`, the Potency result in test [1], in test [2] and in test [3] was “inactive” throughout. Besides, the Potency in test [4] is 4.69 µM (active).
Take `Oc1ccc(C2CCN(c3ccnc4ccccc34)CC2)cc1O`: in test [1], the Potency entry was “inactive”. In addition, the Potency in test [5] was 14.8 µM (active); in test [2], 9.35 µM (active); in test [4], 18.7 µM (active).
As for `CC(C)C(C)C=CC(C)C1CCC2C3=CC=C4CC(O)CCC4(C)C3CCC21C` (centres undefined), the Potency result in test [1], in test [5], in test [2], in test [3], in test [4] and in test [6] was “inactive” each time.
Regarding `O=C1c2ccccc2-[n+]2ccc3c([nH]c4ccccc43)c21`, in test [1], the Potency result was “inactive”. In addition, the Potency in test [5] is 1.32 µM (active); in test [2], 1.32 µM (active); in test [3], 1.48 µM (active); in test [4], 5.9 µM (active); in test [6], 2.09 µM (active).
In the case of `Nc1ncnc2c1nc(Cl)n2[C@@H]1O[C@H](CO)[C@@H](O)[C@@H]1O`, the Potency result in test [1] was “inactive”. In addition, the Potency in test [2] was 23.5 µM (active); in test [3] it was 18.7 µM (active); in test [4], 2.35 µM (active); in test [6], 13.2 µM (active).
